An excerpt weighted towards active compounds, which were near 19% of everything screened.
IL1B secr inh: qHTS for Inhibitors of Inflammasome Signaling: IL-1-beta AlphaLISA Primary Screen. THP-1 LPS/ATP IL-1B secretion, AlphaLISA, 16 h; active compounds read low. activity change, % at 57.5 µM. actives 4.7% (n = 360,000); in the data active = activity change below about -50%; inconclusive = mostly about -30% to -49%; also: % is scaled to controls: 0 for no effect and ±100 for the full control effect
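Secreted IL-1B measured by AlphaLISA bead assay after 16 h compound exposure of THP-1 cells; compounds (final up to 57.5 uM) added 1 h before LPS (250 ng/mL) and ATP (1.25 mM) stimulation; lower signal means less secretion.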
DT40 TDP1 CPT: qHTS for Inhibitors of human tyrosyl-DNA phosphodiesterase 1 (TDP1): qHTS in cells in presence of CPT; Potency, µM (highest dose often 46.2 µM), inactives show top-dose activity change, negative = growth inhibition, usual class: inhibitors; chicken DT40 Tdp1-/-;hTDP1 cells + 20 nM CPT, ATP luminescence, 48 h; actives 12% (n = 420,000); also: potency is read from the fitted curve at half-maximal effect; % is scaled to controls: 0 for no effect and ±100 for the full control effect; nearly all actives have a fitted effect of over 55% in size
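Chicken DT40 Tdp1-/- cells stably complemented with human TDP1 were seeded at 400 cells/well in medium containing 20 nM camptothecin, exposed to pin-transferred compounds, and grown at 37 °C for at least 48 hr. Viability was read as ATP luminescence.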
TDP1 cell noCPT: qHTS for Inhibitors of human tyrosyl-DNA phosphodiesterase 1 (TDP1): qHTS in cells in absence of CPT. DT40 Tdp1-/- hTDP1 cells, no CPT, ATP luminescence, 48 h. Potency, µM (titrated, usually from 46.2 µM), for inactives: at the top dose activity change, negative = growth inhibition, usual class: inhibitors. actives 15% (n = 420,000); also: potency is read from the fitted curve at half-maximal effect; % is scaled to controls: 0 for no effect and ±100 for the full control effect; nearly all actives have a fitted effect of over 55% in size
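Luminescent ATP content (CellTiter-Glo) served as the growth readout. Knockout chicken DT40 cells expressing human TDP1 were exposed to compounds without camptothecin for a minimum 48 hr at 37 °C.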
ASM inhibitor: Inhibitors of Secretory Acid Sphingomyelinase (S-ASM): qHTS; Sphingomyelin phosphodiesterase (Homo sapiens), P17405; placental ASM, HMU-PC fluorogenic substrate, 60 min; Potency, µM (series often up to 57.5 µM), without a hit: at the top dose activity change, negative = inhibition, hits mostly inhibitors; actives 0.006% (n = 340,000); AID 504937, 2011; also: potency is read from the fitted curve at half-maximal effect
Target sequence (P17405 47-631 limits assumed): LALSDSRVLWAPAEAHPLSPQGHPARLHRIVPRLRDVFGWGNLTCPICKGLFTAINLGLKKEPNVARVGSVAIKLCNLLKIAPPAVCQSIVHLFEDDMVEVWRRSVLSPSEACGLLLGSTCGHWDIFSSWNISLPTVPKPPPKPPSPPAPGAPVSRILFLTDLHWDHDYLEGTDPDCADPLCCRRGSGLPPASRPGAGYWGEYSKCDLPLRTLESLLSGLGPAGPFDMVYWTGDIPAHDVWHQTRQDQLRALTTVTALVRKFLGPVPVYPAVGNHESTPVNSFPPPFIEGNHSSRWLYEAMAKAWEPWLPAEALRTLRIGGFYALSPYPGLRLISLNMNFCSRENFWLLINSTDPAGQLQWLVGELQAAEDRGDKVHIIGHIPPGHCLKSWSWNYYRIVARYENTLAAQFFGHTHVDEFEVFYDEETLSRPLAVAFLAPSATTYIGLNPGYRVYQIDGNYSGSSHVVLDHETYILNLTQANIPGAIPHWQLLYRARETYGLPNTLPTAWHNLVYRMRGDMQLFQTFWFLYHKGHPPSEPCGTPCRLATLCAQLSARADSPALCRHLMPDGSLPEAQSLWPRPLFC
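Human placenta-derived ASM enzyme was preincubated with compound for 10 minutes at room temperature, then given fluorogenic substrate HMU-PC0 (9 uM final) for 60 minutes at 37 °C; a pH 10 stop preceded fluorescence reading at Ex 386/Em 447 nm.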
TGFb SMAD3 inh: qHTS for Inhibitors of TGF-b; HepG2 CAGA-GFP TGF-b/SMAD3 reporter, GFP fluorescence, 18 h; TGF-beta stimulated, 500 pg/mL final; Potency, µM (series often up to 46.1 µM), for inactives: at the top dose activity, negative = inhibition, most hits filed as inhibitors; actives 1.2% (n = 410,000); AID 588855, 2011; also: potency is read from the fitted curve at half-maximal effect; % is scaled to controls: 0 for no effect and ±100 for the full control effect; nearly all actives have a fitted effect of over 65% in size
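Read-out: total well GFP (ex488/em500-530) summed from mean per-cell fluorescence. Cells: HEPG2 CAGA-GFP, 1% FBS DMEM, 18 h at 37 degrees C with 500 pg/mL final TGF-beta. Unstimulated wells served as the full-inhibition control; stimulated DMSO wells = 0%.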
HepG2 tox: qHTS for Inhibitors of TGF-b: Cytotox Counterscreen | AID 588856, 2011 | HepG2 CAGA-GFP viability, ATP luminescence, 18 h | Potency, µM (top dose mostly 46.1 µM), for the others: at the top dose activity change, negative = cytotoxicity, actives largely listed as cytotoxic | actives 0.76% (n = 410,000); also: potency is read from the fitted curve at half-maximal effect
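CellTiter-Glo luminescence gave cytotoxicity after 18 hours at 37 degrees C. The cells were HepG2 CAGA-GFP in 1% FBS DMEM, stimulated with 500 pg/mL TGF-beta after compound addition. %Activity was normalised to no-cell wells (complete cell-killing) and DMSO (no toxicity), and curves were fitted and classified.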
Numbers without * were called inactive; i = inactive; ? = inconclusive; nt = no result shown; [ ] = another dose, or the depositor's remark. Unless noted, calls follow the shape of the dose curve; as a rule, active = well fitted curve in the direction sought with a large enough effect; inconclusive = small, poorly fitted or top-dose-only effect, or another doubt; inactive = no such curve, though single readings can be large; an effect the other way counts as inactive or inconclusive.

SMILES	IL1B secr inh	DT40 TDP1 CPT	TDP1 cell noCPT	ASM inhibitor	TGFb SMAD3 inh	HepG2 tox
NC(=O)C1CCN(C(=O)NC(=O)c2ccccc2)CC1	12	5%	27%	3%	-1%	0%
CC(=O)c1ccc(N2C(=O)N(CC(=O)c3ccc(C)cc3)c3ccccc3S2(=O)=O)cc1	nt	?	23µM*	nt	-5%	-14%
CCNc1nc(NCC)nc(SCCOc2ccc(C)cc2)n1	-8	21µM*	18µM*	-4%	?	-20%
[O-]/[N+](=C\c1ccccc1)c1ccc(Br)cc1	1	?	16µM*	-1%	-4%	-1%
CCS(=O)(=O)N1Cc2cc(C(=O)N(C)C)nc(-c3cccc(-c4ccc(F)cc4)c3)c2[C@@H]1CCO	0	1%	-25%	nt	nt	nt
Cc1ccc(S(=O)(=O)Nc2ccc3c(c2)C(=O)N([C@H](C)CO)C[C@H](C)[C@H](CN(C)C(=O)Nc2cccc4ccccc24)OCCCC[C@@H](C)O3)cc1	-2	21µM*	15µM*	nt	0%	-7%
O=C(CSc1n[nH]c(-c2ccccc2Cl)n1)N1CCN(c2ccc(F)cc2)CC1	nt	?	?	nt	-59%	4%
Cc1nn(CCC(=O)Nc2cccc(C#N)c2)c(C)c1S(=O)(=O)N1CCCCC1	45	?	?	1%	-2%	-11%
COc1cc(Cl)c(C)cc1NC(=O)CC1Oc2ccccc2NC1=O (configuration not stated)	nt	?	?	nt	-14%	-35%
O=C(COc1ccccc1C(=O)Nc1ccccc1)Nc1cccc([N+](=O)[O-])c1	nt	13µM*	?	nt	-2%	-1%
CC(=O)C1=CCC(c2cccc3ccccc23)N(S(=O)(=O)c2ccc(C)cc2)C1 (configuration not stated)	-16	?	18µM*	nt	-15%	-4%
CN(Cc1ccccc1)c1nc(N)nc(Cl)c1C=O	-106*	-26%	?	3%	-14%	-9%
CCCCCCC(=O)Nc1nc(C)c(-c2csc(Nc3cc(OC)ccc3OC)n2)s1	-3	?	18µM*	5%	-2%	6%
CC(C)(C)NC(=O)NCC1CCCC1NC(=O)NC(C)(C)C (configuration not stated)	-7	5%	-24%	1%	-3%	-17%
O=S(=O)(Nc1cccc(F)c1)c1ccc2[nH]c3c(c2c1)CCCCC3	nt	21µM*	?	nt	?	-101%
O=[N+]([O-])c1cc(F)c2cccnc2c1O	30	9.2µM*	7.3µM*	-1%	?	16µM*
COc1ccccc1/C=N/Nc1cc(C)nc2ccc(C)cc12	-22	?	-25%	7%	3%	-11%
Cc1cc(C(=O)C(=O)Nc2nnc(C(C)C)s2)c(C)n1-c1ccccc1	nt	?	-10%	nt	1%	-31%
CC1CCCCN1Cc1c(O)ccc2c(=O)c(-c3ccc(Br)cc3)coc12 (configuration not stated)	?	?	-11%	42%	-10%	-1%
COc1ccc(-n2nc3c(c2NC(=O)C(C)Cl)CSC3)cc1 (configuration not stated)	-8	-14%	-25%	-1%	-6%	-3%
CS(=O)(=O)N(CC(=O)N1CCCC1)c1ccccc1F	0	32%	6%	1%	12%	1%
CCc1ccccc1S(=O)(=O)Cc1ccc(C(=O)NCc2cccs2)o1	-5	18µM*	?	6%	8%	-4%
Cc1nc(C)c(-c2csc(Nc3ccc(S(N)(=O)=O)cc3)n2)s1	-59*	?	?	0%	-13%	9%
COc1ccc2ccccc2c1/C=N/NC(=S)Nc1cc(S(=O)(=O)N2CCOCC2)ccc1N1CCOCC1	-8	-4%	-5%	137%	15%	0%
COc1cccc(-c2nnc3sc(-c4cccs4)nn23)c1	?	15µM*	16µM*	-1%	1%	-22%
SMILES	IL1B secr inh	DT40 TDP1 CPT	TDP1 cell noCPT	ASM inhibitor	TGFb SMAD3 inh	HepG2 tox
CC(=O)NC(NC(=S)N1CCCCCC1)C(Cl)(Cl)Cl (configuration not stated)	46	3%	-8%	-1%	-2%	0%
C/C(=N\Nc1nc2c(s1)CCCC2)c1ccc(Cl)cc1	-55*	13µM*	8.2µM*	-3%	?	-21%
CCC(C)C(NC(=O)C1CCC(C)CC1)C(=O)Nc1cc(OC)ccc1OC (configuration not stated)	1	?	18µM*	0%	-19%	-24%
CC(C)(C)c1nnc2sc(SCCN3C(=O)c4ccccc4C3=O)nn2c1=O	-5	-13%	-1%	-1%	-11%	-14%
NC(=S)NN=Cc1nccc2c(C(F)(F)C(F)(F)C(F)(F)F)cccc12	117	0.016µM*	0.52µM*	nt	1.4µM*	-37%
CCOC(=O)CCc1c(C)c2ccc3c(c2oc1=O)CN(CCCO)CO3	-11	-25%	-13%	i	4%	-10%
CCCCNC(=S)N(C)/N=C/c1c(F)c(F)c(F)c(F)c1F	-104*	-1%	?	4%	3%	-8%
CCOc1ccccc1CNC(=O)c1oc2c(c1C)-c1nn(Cc3cccc(Cl)c3)cc1CC2	nt	?	21µM*	nt	0%	-9%
CC1(C)Cc2c(ccc3ccccc23)C2=C(C(=O)N3CCCC3)C(=O)C(=O)N21	71	8.2µM*	8.2µM*	-3%	?	-1%
CCc1cccc(NC(=O)Cn2nc(C)c3sc4ccccc4c3c2=O)c1	nt	-8%	-11%	nt	16%	-10%
N#CCCN(Cc1cccnc1)CN1C(=O)c2ccccc2C1=O	-30	-1%	-3%	nt	-3%	-1%
COc1ccc2cc(CN(C(=O)Nc3ccccc3OC)C3CCCC3)c(=O)[nH]c2c1	?	?	?	-16%	?	-15%
CCN(CC(=O)Nc1ccc2c(c1)OCO2)Cc1nc2ccccc2c(=O)[nH]1	-4	?	?	-5%	14%	-24%
O=C(Cn1cnc2ccccc21)Nc1ccc(F)c(F)c1	24	?	?	0%	-17%	-36%
O=C(NNc1nc(-c2ccccc2)cs1)c1ccccc1	-14	?	21µM*	4%	-38%	-30%
Cc1ccc(NC(/C=C/N(C)C)=C/C(=O)C(F)(F)F)c(C)c1	7	16µM*	16µM*	-2%	20µM*	-3%
